Each structure is given as a SMILES string. Inconclusive results are not listed. Calls of active or inactive are those of the source. Calls come from the whole dose curve; as a rule, active = well fitted cell-killing curve with a large enough effect in the repeat runs; inconclusive = weak or mixed curves, or effect the other way; inactive = flat fitted curve, though single readings scatter.
% is set by controls: 0 for no effect and ±100 for the full control effect.

A short description of this experiment: qHTS assay to identify small molecule agonists of the TGF-beta/Smad signaling pathway - cell viability counter screen (AID 1346829). Note: top concentration of the series differs between compounds; nearly all actives have a fitted effect of over 45% in size. The conditions noted are these: SBE-bla HEK293T viability, CellTiter-Glo luminescence, 5 h; series mostly up to 76.8 µM. From the text: National Center for Advancing Translational Sciences [NCATS]
NIH Chemical Genomics Center [NCGC]
U.S. Environmental Protection Agency [EPA]
National Institutes of Environmental Health Sciences [NIEHS]
National Toxicology Program [NTP]
U.S. Food and Drug Administration [FDA]
Transforming growth factor beta (TGF-beta) superfamily consists of a large number of structurally related dimeric proteins that act as hormones or local mediators in regulating a wide range of biological functions. This superfamily includes TGF-betas themselves, the bone morphogenetic proteins (BMPs) and the activins. These ligands induce oligomerization of serine/threonine receptor kinases and phosphorylate the cytoplasmic signaling molecules of Smad protein family. CellSensor SBE-bla HEK 293T cell line (Life Technologies, Carlsbad, CA), responsive to TGF-beta was used to screen Tox21 10K compound library for identification of agonists/antagonists of the Smad signaling pathway. This cell line contains a beta-lactamase reporter gene under control of the Smad binding element (SBE) stably integrated into HEK 293T cells. Also cytotoxicity of the compounds was tested in parallel by measuring the cell viability using CellTiter-Glo assay system in the same wells.
Tox21 Assay Protocol Summary:
SBE-bla HEK 293T cells were dispensed at 4,000/well in 6 uL of assay medium into black wall/clear-bottom 1536-well plates using a Multidrop Combi (ThermoFisher Scientific, Waltham, MA) dispenser. After the assay plates were incubated at 37 C and 5% CO2 for an overnight, 23 nL of compounds dissolved in DMSO, positive controls or DMSO only was transferred to the assay plate by a Pintool station (Kalypsys, San Diego, CA). The assay plates were incubated at 37 C and 5% CO2 for 5 hr. One uL of LiveBLAzer B/G FRET substrate (Life Technologies) was added using a Flying Reagent Dispenser (FRD, Aurora Discovery, San Diego, CA) and the plates were incubated at room temperature for 2 hr. Fluorescence intensity (405 nm excitation, 460 nm and 530 nm emissions) was measured using an Envision plate reader (PerkinElmer, Shelton, CT). For cytotoxicity read, 4 uL of CellTiter-Glo reagent (Promega Corporation, Madison, WI) was added to each well of the assay plates using FRD. After 30min incubation at room temperature, the luminescence intensity was measured using ViewLux plate reader (PerkinElmer).
On to `COc1cc(OC)cc(OC)c1`, for which the molecule was classed as inactive.

As for `CN(C)CCC[C@@]1(c2ccc(F)cc2)OCc2cc(C#N)ccc21`, the molecule was classed as inactive.

For the molecule `CC(CN1CC(=O)NC(=O)C1)N1CC(=O)NC(=O)C1` (stereo not given), the result was inactive.

Turning to `O=C1CC2(CCCC2)CC(=O)N1CCNCC1COc2ccccc2O1` (stereo not given), the molecule was called inactive.

`CCCC(C)C(O)CC` (stereo not given): the result was inactive.

`N=C(N)S(=O)O`: the call was inactive.

Regarding `CC/C=C\CCOC(=O)c1ccccc1`, the call was inactive.

For the molecule `CC(=O)O[C@@H]1CC2C3CCc4cc(OC(=O)c5ccccc5)ccc4C3CCC2(C)[C@H]1OC(C)=O` (stereo not given in full), the molecule was classed as inactive.

On to `CCO/C=C1\N=C(c2ccccc2)OC1=O`, for which the molecule was classed as inactive.

As for `BrCCOc1ccccc1`, the result was inactive.

Take `CCCCC(CC)COC(=O)CC#N` (stereo not given): the result was inactive.

Take `O=C(O)Cc1ccccc1Oc1ccc(Cl)cc1Cl`: the call was inactive.

Turning to `NS(=O)(=O)c1cc2c(cc1C(F)(F)F)NCNS2(=O)=O`, the result was inactive.

As to `CCOC(=O)CC`, the call was inactive.

On to `CC(C)=CCC/C(C)=C\C#N`, for which the outcome was inactive.

Turning to `O=C[C@@H](O)[C@H](O)[C@H](O)CO`, the result was inactive.

As for `C[C@@H](CN1CC(=O)NC(=O)C1)N1CC(=O)NC(=O)C1`, the result was inactive.

As for `Cc1nnc(C(=O)NC(C)(C)c2nc(C(=O)NCc3ccc(F)cc3)c(O)c(=O)n2C)o1`, the call was inactive.

For `O=C(O)CCCCCCCCCC(=O)O`, the outcome was inactive.

`CN(C)CCc1c[nH]c2ccc(CS(=O)(=O)N3CCCC3)cc12`: the molecule was called inactive.

With `CCC(=O)OCCOc1ccccc1`, the molecule was called inactive.

For the molecule `O=C(O)CCC(=O)Nc1ccc(S(=O)(=O)Nc2nccs2)cc1`, the molecule was classed as inactive.

As to `CC1(C)C(=O)C(C)(C)C1=O`, the outcome was inactive.

On to `CC1=C(O)C(=O)CO1`, for which the molecule was called inactive.

`CC(=O)OC/C=C(/C)CCC=C(C)C`: the result was inactive.

With `C[C@H]1COc2c(C3(N)CC3)c(F)cc3c(=O)c(C(=O)O)cn1c23`, the molecule was classed as inactive.

With `CCCCCCCCCCCCCC(=O)OCC`, the call was inactive.

Turning to `C[C@@H]1NC(=O)[C@@H](N)CNC(=O)[C@H](C2CCNC(N)=N2)NC(=O)/C(=C/NC(N)=O)NC(=O)[C@H](CNC(=O)C[C@@H](N)CCCN)NC1=O` (stereo not given in full), the activity change, negative = cytotoxicity was -5.87% [at 0.29 µM] (inactive).

In the case of `CCCCN(CCCC)CCCCCCN(CCCC)CCCC`, the call was inactive.

On to `CCN1CCN(C(=O)N[C@@H](C(=O)N[C@@H]2C(=O)N3C(C(=O)O)=C(CSc4nnnn4C)CS[C@H]23)c2ccc(O)cc2)C(=O)C1=O`, for which the outcome was inactive.

Regarding `CC(O)C(CO)C(C)O` (stereo not given), the outcome was inactive.

Take `O=C(OOC(=O)c1ccccc1)c1ccccc1`: the molecule was called inactive.

`CCCC(=O)C(CC)Sc1ccoc1C` (stereo not given): the molecule was called inactive.

`CN(C)CCc1c[nH]c2ccc(C[C@H]3COC(=O)N3)cc12`: the outcome was inactive.

For `O=Cc1ccccc1S(=O)(=O)O`, the call was inactive.

On to `Clc1ccc2c(c1)Nc1ccccc1S2`, for which the outcome was inactive.

As for `N#Cc1cc(NC(=O)C(=O)O)c(Cl)c(NC(=O)C(=O)O)c1`, the result was inactive.

As for `O=S(=O)(O)CC(O)CCl` (stereo not given), the molecule was classed as inactive.

As to `CC(=O)c1ccc2ccc3ccccc3c2c1`, the molecule was classed as inactive.

In the case of `CCCCC(O)/C=C(C)/C=C/C=C/C(=O)N1CCCC1=O` (stereo not given), the molecule was called inactive.
